Source: PubChem BioAssay
Shiga toxin inh: A qHTS for Small Molecule Inhibitors of Shiga Toxin; inhibition, % at 38.7 µM; Vero cells, Shiga toxin protein synthesis inhibition reporter; actives 9.2% (n = 290,000); in the data active = inhibition mostly above about 28%, no sharp cut-off; inactive = mostly below about 43%; note: 0% is about no effect
AmpC detergent: qHTS Inhibitors of AmpC Beta-Lactamase (assay with detergent); actives 0.041% (n = 370,000); AmpC hydrolysis of nitrocefin, absorbance 480 nm, 0.01% Triton; P00811; Potency, µM (top dose mostly 114 µM), inactives show at the top dose activity change, negative = inhibition, usual class: inhibitors;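 note: potency is the fitted concentration of half-maximal effect; 0% = no-compound wells and -100% = no-enzyme wells; nearly all actives have a fitted effect of over 25% in size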
Target sequence (P00811 whole entry, looked up): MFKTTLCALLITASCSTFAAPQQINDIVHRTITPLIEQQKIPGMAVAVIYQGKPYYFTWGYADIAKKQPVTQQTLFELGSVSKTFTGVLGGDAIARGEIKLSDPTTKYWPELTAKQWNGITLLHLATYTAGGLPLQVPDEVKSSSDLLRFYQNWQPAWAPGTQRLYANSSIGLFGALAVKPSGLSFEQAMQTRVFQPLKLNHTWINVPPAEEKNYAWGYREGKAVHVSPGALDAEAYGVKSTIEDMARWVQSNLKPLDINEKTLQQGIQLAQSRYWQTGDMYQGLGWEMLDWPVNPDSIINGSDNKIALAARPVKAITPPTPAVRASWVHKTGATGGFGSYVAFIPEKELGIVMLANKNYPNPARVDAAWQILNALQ
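AmpC (5.3 nM in the dispensed reagent) in 20 mM phosphate pH 7.0 with 0.01% (detergent screen) or 0.0001% Triton X-100 was preincubated with compounds for 15 min at room temperature. Nitrocefin was then added from an 800 uM solution, and hydrolysis was followed at 480 nm.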
NS1 inh: qHTS Assay for Inhibitors of Influenza NS1 Protein Function; actives 0.4% (n = 270,000); Potency, µM (series often up to 46.1 µM), for inactives: top-dose activity, positive = more growth; AID 2326, 2010; calls by dose curve; note: potency is the fitted concentration of half-maximal effect; actives are rising curves; nearly all actives have a fitted effect of over 50% in size
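OD600 was taken as the measure of yeast growth restored by compound in an NS1-expressing S. cerevisiae strain. Cells had been washed out of glucose medium and diluted 1:100 into galactose -URA medium, pH 6.0.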
AmpC no deterg: qHTS Inhibitors of AmpC Beta-Lactamase (assay without detergent) | P00811 | AmpC nitrocefin hydrolysis, absorbance 480 nm, 0.0001% Triton | Potency, µM (titrated, usually from 57.1 µM), without a hit: top-dose activity change, negative = inhibition, hits mostly inhibitors | actives 0.52% (n = 330,000) | AID 485341, 2010;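 note: potency is the fitted concentration of half-maximal effect; plate controls were no compound for no effect and no enzyme for full effect; nearly all actives have a fitted effect of over 20% in size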
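AmpC (5.3 nM in the dispensed reagent) in 20 mM phosphate pH 7.0 with 0.01% (detergent screen) or 0.0001% Triton X-100 was preincubated with compounds for 15 min at room temperature. Nitrocefin was then added from an 800 uM solution, and hydrolysis was followed at 480 nm.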
Cycloheximide cs: Cycloheximide Counterscreen for Small Molecule Inhibitors of Shiga Toxin; actives 12% (n = 300,000); max response, %; AID 2314, 2010; cell reporter, cycloheximide protein synthesis inhibition counterscreen; in the data active = max response mostly above about 13%, no sharp cut-off; inactive = mostly below about 14%; note: read at 38.3 µM for the half of the compounds with a filed dose; 0% is about no effect
The depositor's hits bear a star; ? = inconclusive; · = no result shown; + = active, no number; [ ] = remark or other dose. Shown is part of a subset that was picked to be rich in hits. Unless noted, calls come from the whole dose curve; as a rule, active = well fitted curve in the direction sought with a large enough effect; inconclusive = small, poorly fitted or top-dose-only effect, or another doubt; inactive = no such curve, though single readings can be large; an effect the other way counts as inactive or inconclusive.

SMILES	Shiga toxin inh	AmpC detergent	NS1 inh	AmpC no deterg	Cycloheximide cs
C=Cc1ccc(CSc2nc(-c3ccccc3C)nc3c2Cc2c(CO)cnc(C)c2O3)cc1	·	4%	·	·	·
Cc1cc(C)cc(C(=O)N2CCC3(CC2)NCCc2[nH]cnc23)c1	16	-5%	-8%	-7%	-4
CC1CCc2c(sc3nc(C4CC4)nc(SCC(=O)NCc4ccco4)c23)C1 (stereo not drawn)	·	·	8%	·	·
COc1cc(C2CC(=O)c3cnc(NC(=O)c4ccco4)nc3C2)cc(OC)c1OC (stereo not drawn)	-10	7%	6%	2%	-5
CCOc1ccccc1-c1nc(-c2ccc(NC(=O)c3ccc(Br)o3)cc2)no1	47	?	-6%	-27%	44*
COC(OC)c1ccnc(-c2ccc(OC(C)=O)cc2)n1	50	?	·	3%	22*
Cc1ccc(Nc2nnc(SCC(=O)Nc3ccc(S(=O)(=O)N4CCOCC4)cc3)s2)cc1	111*	-1%	-12%	-25%	49*
O=C(N/N=C/c1ccc(N2CCOCC2)cc1)c1ccncc1	·	1%	·	-34%	·
COc1ccccc1OCCCOc1c(Cl)cc(C)cc1Cl	21	3%	-41%	-10%	15*
O=[N+]([O-])C(=C1Nc2ccccc2N1)C(Cl)=C(Cl)Cl	24	0%	0%	-29%	16*
O=C(NCc1ccccc1Cl)c1ccc(NC(=O)N2CCCCc3ccccc32)cc1	·	3%	·	·	·
COc1ccc(CC(=O)NNC(=O)c2cccs2)cc1	5	-9%	2%	-15%	6
CCOC(=O)c1ccc(NC(=O)Nn2cnnc2)cc1	-1	-10%	-8%	-22%	9
CC(C)c1ccc(Nc2ncccc2C(=O)O)cc1	15	-4%	-7%	-18%	43*
CN(C(=O)/C=C/c1ccc2c(c1)OCO2)c1ccccc1	92*	5%	·	-11%	42*
O=[N+]([O-])c1cc2c(c(CSc3ncccn3)c1)OCOC2	60	-13%	·	-42%[11.4 µM]	21*
Cc1ccc2nc(-c3ccccn3)[nH]c2c1	15	?	-38%	-7%	18*
CN1CC=C(/C=C/c2ccc(-c3ccccc3)cc2)CC1	84*	-12%	-43%	100%	43*
COc1ccccc1N1CCN(/N=C\c2ccccc2)CC1	·	-3%	25%	7%	57*
Cc1cc(F)ccc1NCc1ccc([N+](=O)[O-])cc1	71*	1%	·	-25%	30*
O=[N+]([O-])c1ccc(COc2cccnc2)cc1	56*	6%	·	-22%	41*
O=C(Nc1ccc(OC(F)(F)F)cc1)Nc1cccnc1	70*	-7%	1%	-27%	32*
Cc1cc(C)n(CC(O)COc2ccc3ccccc3c2)n1 (stereo not drawn)	46*	-7%	0%	38%	26*
CN1CCc2c(sc3nc(NN)n(Cc4ccccc4)c(=O)c23)C1	-3	?	9%	23%	8
CCc1ccc(NC(=O)CCc2ccc(CC)o2)cc1	·	-8%	-44%	-23%	14*
SMILES	Shiga toxin inh	AmpC detergent	NS1 inh	AmpC no deterg	Cycloheximide cs
CCc1nnc(NC(=O)CSc2nnc(-c3ccc(S(=O)(=O)N4CCCC4)cc3)n2CC)s1	9	?	15%	-2%	24*
CC(=O)c1cccc(OCc2cc(C(=O)N3CC4C[C@@H]5CC3C[C@H](C4)C5)no2)c1	36	-3%	-16%	53%	29*
Cc1c(C(=O)Nc2ccc(Oc3ccccc3)cc2)sc2nc3n(c(=O)c12)CCC3	-17	-13%	13%	88%	-3
Cc1ccc(N=C2NC(=O)/C(=C/c3cccn3C)S2)cc1	79*	-4%	1%	-33%	37*
Brc1cccc(-c2nnc(-c3ccccc3)o2)c1	55*	?	-16%	-15%	27*
Fc1ccccc1CSc1nnc(-c2cccs2)o1	88*	?	-70%	-21%	44*
COc1nc(-c2ccc(Cl)cc2)nnc1C	10	1%	-2%	5%	15*
Cc1ccnc(NC(=O)/C=C/c2ccccc2Cl)c1	+	5%	-4%	-43%	59*
COc1ccc(C(=O)Cc2ccc(OC)c(OC)c2)cc1	53*	-7%	-10%	4%	56*
O=C(Nc1ccncc1)c1cccn(Cc2ccccc2)c1=O	16	11%	·	-20%	10
O=C(/C=C/c1ccc(Br)cc1)NC(=S)N1CCOCC1	67*	3%	-1%	-4%	54*
COc1ccc(O)c(C(=O)C2c3ccccc3C(=O)N2c2ccc(C)cc2)c1 (stereo not drawn)	81*	-2%	10%	-53%	44*
CC(=O)c1cccc(NC(=S)Nc2ccc(F)cc2)c1	19	?	0%	36%	13*
CCN1CCOC(=O)C1CC(=O)Nc1cc(C)cc(C)c1 (stereo not drawn)	·	-3%	·	·	·
CSc1cccc(NC(C)=O)c1	6	?	-11%	-11%	-1
COc1ccc(NC(=O)c2cccs2)cc1	78*	-1%	8%	-19%	41*
CCn1c(CNC(=O)c2ccc(OC)cc2)nnc1SCC(=O)Nc1cc(C)ccc1C	·	-8%	·	·	·
Cc1nn(C)c(-c2n[nH]c(=S)n2-c2ccccc2)c1Cl	+	-11%	8%	-27%	10
Cc1cccc(N2CCN(C(=O)CCCn3c(=O)[nH]c4ccsc4c3=O)CC2)c1C	·	0%	·	·	·
COc1ccc(OCCSc2nnc(-c3ccc(OC)cc3)n2N)cc1	-3	-5%	-9%	2%	5
O=C(c1ccc(-n2cccc2)cc1)N1CCN(Cc2ccccc2)CC1	2	-10%	1%	126%	16
Cc1cc(O)c(CN(C)C)c2c1C(=O)/C(=C/c1ccco1)O2	-9	0%	8%	-4%	-2
COc1cccc(-n2c(C)nc3cc(C(=O)O)ccc32)c1	-7	0%	-6%	-14%	-1
CNC(=S)Nc1ccc([N+](=O)[O-])cc1C	-12	0%	6%	-22%	-4
O=c1c2oc3ccccc3c2ncn1Cc1ccccc1F	33	0%	-21%	1%	30*
SMILES	Shiga toxin inh	AmpC detergent	NS1 inh	AmpC no deterg	Cycloheximide cs
Cc1ccc(Nc2c([N+](=O)[O-])c(=O)oc3ccccc23)cc1	-6	0%	0%	57%	-11
CC[C@@H]1C=C(C(=O)O)[C@H](c2ccc(Br)cc2)N1S(=O)(=O)c1ccc(C)cc1	·	·	·	3%	·
CCOC(=O)c1cn2nc(Oc3cccc(F)c3)ccc2n1	49	-7%	-31%	5%	31*
C#CCn1c(COc2ccccc2C)nc2ccccc21	·	18%	·	·	·
CC(C)(C)c1ccc(C(=O)Nc2ncn[nH]2)cc1	75*	-3%	-2%	-17%	33*
CC(C)(SCc1ccccc1)[C@H](N)C(=O)O	·	·	3%	·	·
O=C(Cc1cccs1)NC1(C(=O)NC2CCCC2)CCCCC1	-13	?	3%	-11%	2
